Assay outcomes from PubChem.
hcDAF-12 act: H. contortus DAF-12 nuclear receptor activators, primary screen, cell-based, luminescence, HEK293, lit1-tk-luc reporter | HEK293 hcDAF-12 lit1-tk-luc reporter; 0% DMSO, 100% Δ7-dafachronic acid | activation, % at 6.8 µM | 370,000 tested, 1.4% active;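 active = activation above the mean of all tested compounds plus 3 SD, cut at about 5.5% in these data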;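 also: 100% = response to 3 µM Δ7-dafachronic acid high control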
DAX1 inh-1: DAX1 (NR0B1) inhibitors on StAR promoter, primary screen, cell-based, luminescence, SF-1 (NR5A1), full-length DAX-1 | 370,000 tested, 1.1% active | inhibition, % at 6.8 µM | HEK293T StAR-luciferase reporter, SF-1/DAX-1 repression relief | AID 652010, 2013;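 active = inhibition above the mean over all tested compounds plus 3 SD, cut at about 3.6% in these data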;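 also: 0% = DAX-1 cells with DMSO and 100% = cells lacking DAX-1 with DMSO; higher inhibition means more luminescence from relief of DAX-1 repression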
SMARCA2 act: SMARCA2 (BRM) function activators, primary screen, cell-based, luminescence, high throughput. MG213 cells, MMTV-luciferase reporter, dexamethasone, overnight. activation, % at 9.1 µM. 370,000 tested, 1% active. AID 652017, 2013; in the data active = activation above about 7.8%;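 also: 0% = vehicle wells and 100% = reference activator wells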
hgDAF12 agonist: H. glycines DAF-12 receptor agonists, primary screen, cell-based, luminescence, HEK293, GAL4 fusion, UAS-luciferase. 370,000 tested, 1.8% active. AID 687014, 2013. activation, % at 6.8 µM. HEK293 GAL4-hgDAF12 UAS-luciferase reporter, agonist luminescence; normalized to butyrate control. Nuclear hormone receptor DAF-12 (Heterodera glycines), GAL4 fusion;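 active = activation above a cutoff set at the mean of all screened compounds plus 3 SD, cut at about 10% in these data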;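 also: 0% = DMSO wells and 100% = sodium butyrate wells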
DAX1 inh-2: DAX1 (NR0B1) inhibitors, primary screen, cell-based, HEK293, Gal4-DAX1, luciferase luminescence; inhibition, % at 6.75 µM; Nuclear receptor subfamily 0 group B member 1 (Homo sapiens), P51843; 340,000 tested, 0.99% active; HEK293 Gal4-DAX1 luciferase reporter; AID 504766, 2011;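 active = inhibition above the mean over all tested compounds plus 3 SD, cut at about 4.2% in these data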;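 also: 0% = DAX1-transfected cells with DMSO and 100% = empty-vector control cells with DMSO; inhibition shows as a rise in luminescence from relieved DAX1 repression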
Target sequence (P51843 207-470 limits assumed): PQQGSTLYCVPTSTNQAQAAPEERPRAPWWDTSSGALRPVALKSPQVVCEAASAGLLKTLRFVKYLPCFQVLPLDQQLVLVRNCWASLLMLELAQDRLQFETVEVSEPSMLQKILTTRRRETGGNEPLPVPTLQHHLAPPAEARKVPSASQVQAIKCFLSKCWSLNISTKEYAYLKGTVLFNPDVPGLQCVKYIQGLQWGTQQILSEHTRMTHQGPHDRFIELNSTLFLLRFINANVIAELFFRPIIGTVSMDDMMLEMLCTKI
ssDAF12 agonist: S. stercoralis DAF-12 nuclear receptor activators, primary screen, cell-based, luminescence, HEK293, GRIP1 co-expression, lit1-tk-luc. 370,000 tested, 1% active. activation, % at 6.8 µM. HEK293 ssDAF-12/GRIP1 lit1-tk-luc reporter; % of 3 µM dafachronic acid response. Nuclear hormone receptor DAF-12 (Strongyloides stercoralis);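 active = activation above the mean over all tested compounds plus 3 SD, cut at about 0.9% in these data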;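 also: 0% = DMSO-only wells and 100% = 3 µM delta7-dafachronic acid wells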
Active calls of the source: *; · = no result given. The list is not random: actives were taken first. Their share in the collection is about 4.8%.

SMILES	hcDAF-12 act	DAX1 inh-1	SMARCA2 act	hgDAF12 agonist	DAX1 inh-2	ssDAF12 agonist
CCC[C@H]1CC(=O)C=C(c2ccc(OC)cc2)ON1C(=O)OC(C)(C)C	-2	-2	-2	0	-1	-1
CC(=O)Nc1cccc(Nc2nc(-c3ccccc3F)nc3ccccc23)c1	0	-2	-2	-2	1	-2
Cn1c(SCCN2CCCC2)nnc1C1CCN(S(=O)(=O)c2ccc(F)cc2)CC1	1	0	-2	-2	0	-1
Cc1ccccc1-c1nnc(Cc2ccccc2)o1	1	2	2	12*	1	-1
C=C(C)CSc1nnc(CCNC(=O)OC(C)(C)C)o1	·	·	·	·	-1	·
Cc1cc(OCCCN2CCC(C(O)(c3ccccc3)c3ccccc3)CC2)ccc1Br	0	0	-6	0	·	-1
CC(C)(C)n1nnnc1C(c1ccccc1)N1CCN(c2ccc(C(F)(F)F)cn2)CC1 (stereo not drawn)	-3	-1	0	3	·	-1
COc1cc(OC)cc(C(=O)N=c2sc3ccccc3n2C)c1	2	2	5	11*	1	0
Nc1ccc(N=Nc2ccccc2O)c(N)c1	3	1	1	3	·	1.6*
S=C(Nc1ccc2c(c1)OCO2)N1CCN(Cc2ccco2)CC1	2	3	7	11*	1	0
CCOC(=O)Cn1nnnc1C(CC)N(Cc1cccs1)Cc1cc2cc(C)ccc2[nH]c1=O (stereo not drawn)	0	0	-2	-1	0	-1
Cc1cccc(OCC(=O)N2CCC(c3ccccc3)C2)c1 (stereo not drawn)	3	1	2	10*	1	-1
CCOc1ccccc1C(=O)NCCNC(=O)c1ccccc1OCC	-1	0	-3	-1	2	-2
CCOc1ncccc1C(=O)OCC(=O)Nc1c(C)cc(C)cc1C	-1	0	2	-1	0	0
CCOC(=O)c1cnn2c(C)cc(-c3ccc(F)cc3)nc12	2	3	5	12*	1	0
COc1ccc(C)c2sc(=NC(=O)c3cccc(N4C(=O)CCC4=O)c3)n(C)c12	0	0	-2	-1	2	-1
COc1ccc(C2c3ccc4ccccc4c3Oc3ncn(CCCO)c(=N)c32)cc1OC (stereo not drawn)	-3	0	-1	-2	4.8*	-1
Cn1c(CNC(=O)c2ccc(Cl)cc2)nnc1SCC(=O)NC1CCCC1	0	0	-2	-1	6.5*	-1
COC(=O)c1ccc2nc(-c3ccccc3)c(Cc3cccc(Cl)c3)n2c1	4	2	-2	9	·	1.2*
Cc1c(Cl)cccc1S(=O)(=O)Nc1ccnn1C	-1	0	-1	2	4.3*	-1
CCC(C)NC(=O)c1cc(-c2ccc(OC)cc2)on1 (stereo not drawn)	3	2	1	11*	1	-1
O=C(NC1CCCCCC1)c1ccc(=O)n(Cc2ccccc2)n1	-1	0	2	-2	4.5*	-2
CCOC(=O)c1cnc(SCC#N)nc1N	-2	0	-1	0	6.9*	0
COc1ccc(OC)c(C(=O)COC(=O)c2cccnc2Cl)c1	0	0	1	3	2	-1
COc1ccccc1CC(=O)O/N=C(\N)c1ccccn1	1	1	-1	5	1	0
SMILES	hcDAF-12 act	DAX1 inh-1	SMARCA2 act	hgDAF12 agonist	DAX1 inh-2	ssDAF12 agonist
COc1cc(/C=C2\NC(=S)NC2=O)ccc1OCc1cccc(C(=O)O)c1	4	1	0	2	0	0
Cc1cc(OCC(=O)NC(C)C)cc(C)c1Br	-1	0	1	-2	4.4*	-1
CN(C)C(CNS(=O)(=O)c1cc([N+](=O)[O-])ccc1Cl)c1ccco1 (stereo not drawn)	-1	-1	7.8*	3	1	-1
COC(=O)c1ccc(N2CCN(C)CC2)c(NC(=O)c2cccs2)c1	0	0	1	-1	1	-1
COC(=O)CC1C(=O)NCCN1C(=S)Nc1cccc(C)c1 (stereo not drawn)	0	-1	-2	1	-1	-1
Oc1ccc(-c2[nH]ncc2-c2ccc(Br)cc2)c(O)c1	0	0	-1	5	6.4*	-1
CC(C)(C)n1nnnc1C1c2ccccc2C(=O)N1CCc1c[nH]c2ccccc12 (stereo not drawn)	4	4.2*	-2	1	·	0
COc1ccc(C(=O)O/N=C(\C)c2nccs2)cc1	0	0	7	3	-1	-1
CCCOc1ccc2c3c(c(=O)oc2c1)CCCC3	0	-1	0	1	0	-1
CCCCN(C(=O)c1cc(-c2ccncc2)nc2ccccc12)c1c(N)n(CC(C)C)c(=O)[nH]c1=O	2	1	7.9*	0	0	-1
Cc1ccc(/C=N/NC(=O)c2ccc(Br)o2)s1	4	2	4	8	2	-1
CC(C)C[C@@H]1CC2=C(C(=O)OC(C)(C)O2)[C@H](CCc2ccccc2)O1	2	0	3	1	·	0
Cn1ncc(N=Cc2ccccc2)c1C(N)=O	-1	0	1	-1	0	-1
C/C(=N\Nc1nc2ccccc2[nH]1)c1ccc(Cl)s1	1	0	0	3	0	1
CCOC(=O)CN/C=C(\C#N)c1ccccc1	-1	0	-3	-4	5.4*	-1
